Data on 26 compounds can be found in PubChem BioAssay.

For some assays here: Results with a measured potency or affinity are listed apart. Results filed as inconclusive are left out. This is one part of the list. The source made the active and inactive calls.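 The calls were made as follows, unless noted: active = falling signal with fitted half-maximal potency no higher than twice the top valid tested dose; inconclusive = poor fit quality, or flat fit spanning -70% to -30%; inactive = potency over limit, rising signal, or flat fit inside 30%.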

Assay [1] in a line: fungal growth arrest, C. neoformans – Alamar Blue, cherry-picks, dose response (AID 686998). For orientation: Alamar Blue is a resazurin reagent that responds to reducing activity.
A short description of assay [2]: C. neoformans lysis by adenylate kinase leakage – AK release luminescence, cherry-picks, dose response (AID 687000;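 active = fitted dose curve reaches 40% lysis signal rise at or below the highest valid concentration tested for that sample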;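 also: luminescent detection of adenylate kinase leaking from lysed yeast; 0% = median neutral control signal and 100% = double that signal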).
Assay [3] can be described thus: viability loss in HepG2 hepatoma cells – cell-based, cherry-picks, set 2, cytotoxicity control, dose response (AID 687002;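 active = a dose-response fit showing signal loss, with half-maximal concentration no higher than twice the top tested dose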).
The nature of assay [4]: viability loss in HeLa cells – cell-based, ATP luminescence, cherry-pick samples, cytotoxicity control, dose response (AID 687004;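 active = a fitted half-maximal concentration no higher than twice the top valid tested dose, with signal falling as cells die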;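 also: 0% = neutral control median and -100% = staurosporine 10 µM control median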).
The nature of assay [5]: Ring1 de-repression measured by qPCR – cell-based, mouse ESC, RT-qPCR, cherry-pick, esBAF inhibitor project, confirmation (AID 743176;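 active = Ring1 gene expression raised more than 2-fold over untreated cells in both replicates at either tested dose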;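 also: Ring1 transcript normalised to actin housekeeping signal by TaqMan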). The conditions noted are these: mouse ESC E14, Ring1 mRNA RT-qPCR fold change, stronger effect = higher value. In general terms: Quantitative PCR measures a nucleic acid by following its amplification.
The nature of assay [6]: Fgf4 repression measured by qPCR – cell-based, mouse ESC, RT-qPCR, cherry-pick, esBAF inhibitor project, confirmation (AID 743177;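 active = Fgf4 expression under 0.8 fold of control in both repeat measurements at one or both tested doses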;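 also: Fgf4 transcript normalised to actin in duplex TaqMan qPCR; cells exposed to compound for 24 h before lysis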). The following applies: mouse ESC E14, Fgf4 mRNA qPCR fold change, stronger effect = lower value.
Assay [7] is described as follows: Bmi1 mRNA increase in mouse ESCs – cell-based, RT-qPCR, mouse ESC, single point, cherry-pick, confirmation (AID 743180;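 active = Bmi1 expression fold change above 6 at either tested concentration, seen in replicate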;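 also: higher fold means more Bmi1 de-repression and stronger esBAF inhibition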). The conditions noted are these: mouse ESC E14, Bmi1 mRNA qPCR fold, stronger effect = higher value.
A short description of assay [8]: viability loss in A549 cells – cell-based, plate reader, single point, cherry-pick, cytotoxicity control (AID 743188; call rule not given here). The following applies: at 25 µM.
Assay [9] is described as follows: viability loss in HepG2 cells – cell-based, plate reader, single point, cherry-pick, cytotoxicity control (AID 743189; in the data active = activity change below about -50%). The conditions noted are these: at 25 µM, stronger effect = lower value.
Assay [10] is described as follows: viability loss in HEK293 cells – cell-based, plate reader, single point, cherry-pick, cytotoxicity control (AID 743190; in the data active = activity change below about -38%, passing the limit was not always enough). The conditions noted are these: at 25 µM.
Assay [11] is described as follows: A549 cell cytotoxicity, dose response, cytotoxicity control, plate reader, cherry-pick, antagonist series (AID 743412; call rule not given here;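 also: 0% = neutral control wells and -100% = positive control wells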).
Assay [12] can be described thus: toxicity toward HepG2 liver cells – cell-based, plate reader, cherry-pick, antagonist series, cytotoxicity control, dose response (AID 743416; call rule not given here;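 also: 0% = neutral control wells and -100% = positive control wells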).
The target of assay [13] is Melanocortin receptor 4 (Homo sapiens) (UniProt P32245). Description: blockade of melanocortin 4 receptor signaling – cell-based, plate reader, cherry pick, counter-screen for LGR2 antagonist project, dose response (AID 743444; call rule not given here).

As for `CCS(=O)(=O)N1CCCCN2[C@H](C1)[C@@H](c1ccc(-c3ccc(C#N)cc3)cc1)[C@@H]2CO`, the call in assay [1], in assay [2], in [3] and in assay [4] was inactive.
For the compound `Cc1noc(C)c1S(=O)(=O)N(C)C[C@H]1OCCCC[C@@H](C)Oc2ccc(NC(=O)CCCCCC(=O)Nc3ccccc3N)cc2C(=O)N([C@@H](C)CO)C[C@@H]1C`, the compound was classed as inactive in [1], in [2], in assay [3] and in [4].
As for `COCC(=O)N1C[C@H](C)[C@H](OC)CN(C)C(=O)c2ccc(NC(=O)NC(C)C)cc2OC[C@@H]1C`, the outcome in assay [1], in assay [2], in [3] and in [4] was inactive.
Regarding `Cc1noc(C)c1NC(=O)Nc1cccc2c1O[C@H](CN(C)S(=O)(=O)c1cn(C)cn1)[C@H](C)CN([C@H](C)CO)C2=O`, the result in assay [1], in [2], in [3] and in assay [4] was inactive.
`COc1cccc(S(=O)(=O)Nc2ccc3c(c2)[C@@H]2C[C@H](CC(=O)NC4CCCCC4)O[C@H](CO)[C@@H]2O3)c1`: the compound was classed as inactive in assay [1], in [2], in assay [3] and in assay [4].
For `C[C@H](CO)N1C[C@H](C)[C@H](CN(C)C(=O)Nc2ccc3c(c2)OCO3)Oc2ncc(-c3ccc(F)cc3)cc2C1=O`, the call in assay [1], in assay [2], in assay [3] and in assay [4] was inactive.
In the case of `Cc1ccc(S(=O)(=O)N[C@@H]2CCCN(Cc3cccc(OCCO)c3)C2)cc1`, the outcome in assay [1], in [2], in [3] and in [4] was inactive.
In the case of `CCC(=O)N1[C@H](CO)[C@H](c2ccccc2)[C@H]1CN(CC)C(=O)c1cccc(F)c1`, the result in [1], in assay [2], in [3] and in assay [4] was inactive.
`COc1cccc(S(=O)(=O)N2C[C@@H](O)COC[C@@H]3O[C@H](CC(=O)N4CCN(C)CC4)CC[C@H]32)c1`: the compound was called inactive in assay [1], in assay [2], in assay [3] and in assay [4].
Consider `COc1ccc(OC(C)C(=O)NC(C)c2ccccc2)cc1` (configuration not stated), for which the compound was called inactive in assay [1], in [2], in assay [3] and in [4].
Consider `C[C@H](CO)N1C[C@H](C)[C@H](CN(C)CC2CCCCC2)Oc2ccc(NC(=O)Nc3ccc4c(c3)OCO4)cc2C1=O`, for which the result in assay [1], in [2], in assay [3] and in assay [4] was inactive.
Regarding `C[C@@H]1CN([C@@H](C)CO)C(=O)CCCn2cc(nn2)CO[C@@H]1CN(C)Cc1ccc2c(c1)OCO2`, the call in assay [1], in assay [2], in [3] and in assay [4] was inactive.
As to `Cc1cccc(C)c1NC(=O)CNC(=O)C1CCCC1`, the compound was classed as inactive in assay [1], in assay [2], in assay [3] and in [4].
As for `C[C@@H]1CCCCO[C@@H](CN(C)S(=O)(=O)c2ccccc2)[C@H](C)CN([C@@H](C)CO)C(=O)c2cc(NC(=O)Nc3ccc(F)cc3)ccc2O1`, the result in [1], in assay [2], in [3] and in assay [4] was inactive.
As for `Cc1ccc(NC(=O)C2(C)CCN2C(=O)CC2CCCC2)cc1` (configuration not stated), the compound was classed as inactive in assay [1], in assay [2], in assay [3] and in assay [4].
Take `O=C(Cc1cccs1)N1CCN(c2ccccc2)CC1`: the compound was called inactive in [1], in [2], in assay [3] and in [4].
Consider `O=C([C@@H]1[C@@H](CO)[C@@H]2Cn3c(cccc3=O)[C@H]1N2Cc1cccc(Cl)c1)N1CCOCC1`, for which the result in [1], in assay [2], in assay [3] and in assay [4] was inactive.
Regarding `Cc1noc(C)c1NC(=O)N(C)C[C@@H]1Oc2ccc(NC(=O)C3CC3)cc2CC(=O)N([C@H](C)CO)C[C@@H]1C`, the compound was classed as inactive in assay [1], in [2], in assay [3] and in assay [4].
In the case of `C[C@H]1CCCCO[C@H](CN(C)Cc2ccncc2)[C@@H](C)CN([C@@H](C)CO)C(=O)c2cc(NC(=O)CCCN(C)C)ccc2O1`, the outcome in [1], in assay [2], in assay [3] and in assay [4] was inactive.
`CCS(=O)(=O)N1CCCCN2[C@H](CO)[C@@H](c3ccc(-c4ccc(C#N)cc4)cc3)[C@@H]2C1`: the compound was classed as inactive in assay [1], in assay [2], in assay [3] and in assay [4].
Consider `CCS(=O)(=O)NCC[C@H]1CC[C@H](NS(=O)(=O)c2cccc(F)c2)[C@H](CO)O1`, for which the call in assay [1], in [2], in assay [3] and in [4] was inactive.
For the compound `C[C@@H](O)C#Cc1ccc([C@@H]2[C@H]3CN(CC4CC4)CCCCN3[C@H]2CO)cc1`, the compound was classed as inactive in [1], in assay [2], in assay [3] and in assay [4].
Regarding `COc1ccc(S(=O)(=O)Nc2ccc3c(c2)C(=O)N([C@@H](C)CO)C[C@H](C)[C@@H](CN(C)C)OCCCC[C@H](C)O3)cc1`, the compound was classed as inactive in [1], in [2], in assay [3] and in [4].
Take `COc1ccc(C2=Nc3ccccc3NC(=O)C2N(C(=O)c2cc3ccccc3[nH]2)c2ccccc2)cc1` (configuration not stated): the fold change is 1.31 in [5] (Ring1 fold increase, at 7 µM); 0.913 (inactive) in assay [5] (at 33 µM); 1.36 in assay [7] (Bmi1 de-repression, at 7 µM); 1.54 (inactive) in assay [7] (at 33 µM). Moreover, the Fgf4 expression fold change in [6] (Fgf4 expression, at 7 µM) was 1.01; in [6] (at 33 µM), 0.976 (inactive). The cell viability change % (negative = cytotoxic) in [8] is 6.45% (inactive). For the same compound, the activity change, negative = inhibition is -23.1% (inactive) in assay [9] and -16.6% (inactive) in [10].
As to `C[C@@H]1CN([C@H](C)CO)C(=O)c2cc(NC(=O)Nc3cccc4ccccc34)ccc2O[C@@H]1CN(C)C(=O)Nc1ccccc1`, the compound was classed as inactive in assay [11], in assay [12] and in assay [13].
Take `COCCNC(=O)C[C@H]1C[C@@H]2c3cc(NC(=O)C4CCC4)ccc3O[C@@H]2[C@H](CO)O1`: the outcome in [1], in assay [3] and in assay [4] was inactive.
